# “And” between values parts separate entries of the source, which are not always exact repeats. Identical values can stand only once. The source made the active and inactive calls.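 How the source made its calls, unless noted: active means thallium flux through the channel raised or lowered by more than 3 SD from vehicle-only wells, actives on both sides; inactive means the rest.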
# Columns and labels:
# [1] = liver-stage malaria parasite growth inhibition, primary screen, cell-based, HepG2, luciferase luminescence, HepG2 viability (AID 624349; in the data active means parasite load remaining mostly below about 12%, no sharp cut-off; inactive means mostly above about 10%;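 further: 100% = mean of DMSO negative control wells on the same plate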); conditions: P. berghei liver stage in HepG2, luciferase luminescence, concentration not given here; parasite load remaining: stronger effect = lower value; viability: measured here: HepG2 viability without parasites
# [2] = Cy5 fluorescence interference with SSB-bound oligo, artefact control for HCV NS3 helicase inhibitor project, biochemical, NIH Clinical Collection, E. coli SSB (AID 743268; call rule not given here)
# [3] = tested on: Hepatitis C virus NS3 helicase; assay: HCV NS3 helicase inhibitors, primary screen, biochemical, fluorescence polarization, NIH Clinical Collection (AID 743270; call rule not given here); conditions: NS3 helicase binding to Cy5-dT15 DNA, stronger effect = higher value, concentration not given here
# [4] = molecular target: Single-stranded DNA-binding protein (Escherichia coli (strain K12)) (UniProt P0AGE0); assay: E. coli SSB displacement from DNA, counter-screen for HCV NS3 helicase inhibitor project, biochemical, fluorescence polarization, NIH Clinical Collection (AID 743271; in the data active means inhibition above about 28%); conditions: stronger effect = higher value, concentration not given here
# [5] = fluorescence interference in NS3h assay format, artefact control for HCV NS3 helicase inhibitor project, biochemical, NIH Clinical Collection (AID 743272; call rule not given here;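 further: HCV NS3 helicase with a Cy5 labelled single stranded DNA probe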); conditions: fluorescence interference counterscreen, stronger effect = lower value
# [6] = modulation of C. elegans fzo-1 (AID 1259413; call rule not given here;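 further: fzo-1 mutant C. elegans worms in liquid wells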); conditions: C. elegans fzo-1 modulator screen, mean read-out; stronger effect = higher value
# [7] = sensitizers of A549 cells to miR-34 induction, primary screen, imaging, A549 dox-inducible miR-34, nuclei and caspase counts (AID 1347080;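 active means compounds whose cell count with miR-34 switched on is under 0.7 times the count with it off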); conditions: A549 miR-34 inducible, Hoechst nuclei count, 48 h
# [8] = survival rescue of mitochondrial mutant cells in low glucose, primary screen, MELAS cybrids, Rieske KO mouse fibroblasts, CellTiter-Glo (AID 1508586;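 active means mean z-score across replicates of 1.96 or higher in either the MELAS or the Rieske mutant cell line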;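 further: z relative to plate mean and SD of compound and empty wells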)
# F380Y = assay: modulators of BK channel variants, profiling panel, selectivity assay, cell-based, U2OS BacMam, thallium flux, beta subunits (AID 1259406); conditions: at 30 µM;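 further: initial slope of Thallos dye fluorescence rise after thallium is added; log ratio against the mean of 0.3% DMSO vehicle wells on the same plate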
# F380Y/beta1 = assay: as above; conditions: at 30 µM
# F380Y/beta2Delta = assay: as above; conditions: at 30 µM
# F380Y/beta4 = assay: as above; conditions: at 30 µM
# [9] = molecular target: Calcium-activated potassium channel subunit alpha-1 (Homo sapiens) + Leucine-rich repeat-containing protein 26 (Homo sapiens) (UniProt Q12791+Q2I0M4); assay: as above; conditions: F380Y/Slo1WT/gamma1, at 30 µM
# R275C = assay: as above; conditions: at 30 µM
# R275C/beta1 = assay: as above; conditions: at 30 µM
# R275C/beta2Delta = assay: as above; conditions: at 30 µM
# R275C/beta4 = assay: as above; conditions: at 30 µM
# R275C/Slo1WT/beta2 = assay: as above; conditions: at 30 µM
# [10] = stronger effect = lower value, cell number ratio, induced over uninduced
# [11] = measured here: relative caspase fold change +Dox/-Dox
# [12] = measured here: total cells with miR-34 induction, stronger effect = lower value
# [13] = measured here: total cells without miR-34 induction
# [14] = MELAS cybrid survival, CellTiter-Glo 48 h, stronger effect = higher value
# [15] = Rieske KO mouse fibroblast survival, CellTiter-Glo 72 h
# Chain of Calcium-activated potassium channel subunit alpha-1 (Homo sapiens) + Leucine-rich repeat-containing protein 26 (Homo sapiens) (Q2I0M4 whole entry, looked up, one chain of several): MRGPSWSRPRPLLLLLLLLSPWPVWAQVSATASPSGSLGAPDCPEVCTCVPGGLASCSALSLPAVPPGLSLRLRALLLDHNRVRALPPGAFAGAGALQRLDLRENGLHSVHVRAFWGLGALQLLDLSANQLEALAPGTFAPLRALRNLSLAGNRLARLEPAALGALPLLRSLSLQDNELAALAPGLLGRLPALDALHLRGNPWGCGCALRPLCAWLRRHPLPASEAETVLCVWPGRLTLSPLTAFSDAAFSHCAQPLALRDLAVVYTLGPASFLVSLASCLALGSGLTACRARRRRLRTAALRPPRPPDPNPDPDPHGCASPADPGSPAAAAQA
smiles,measurement,setting,value
Cc1onc(-c2ccccc2)c1C(=O)NC1C(=O)N2C1SC(C)(C)C2C(=O)O (stereo unspecified),parasite load remaining,[1],62.5% (inactive)
same,viability,[1],137%
same,fluorescence ratio,[2],1.01 (inactive)
same,inhibition,[3],-1.36% (inactive)
same,inhibition,[4],2.57% (inactive)
same,fluorescence ratio,[5],1 (inactive)
same,mean signal,[6],250 (inactive)
same,fold change,[7]; [10],0.977 (inactive) and 0.865 (inactive)
same,fold change,[7]; [11],2.75 and 0.316
same,cell count,[7]; [12],10800 and 8670
same,cell count,[7]; [13],11000 and 10000
same,z-score,[8]; [14],1.06 (inactive)
same,z-score,[8]; [15],0.0389
same,log fold change Tl+ flux,F380Y,-0.000886 (inactive)
same,log fold change Tl+ flux,F380Y/beta1,-0.0194 (inactive)
same,log fold change Tl+ flux,F380Y/beta2Delta,-0.0125 (inactive)
same,log fold change Tl+ flux,F380Y/beta4,-0.0665 (inactive)
same,log fold change Tl+ flux,[9],0.0114 (inactive)
same,log fold change Tl+ flux,R275C,0.00519 (inactive)
same,log fold change Tl+ flux,R275C/beta1,0.0152 (inactive)
same,log fold change Tl+ flux,R275C/beta2Delta,0.00981 (inactive)
same,log fold change Tl+ flux,R275C/beta4,-0.0329 (inactive)
same,log fold change Tl+ flux,R275C/Slo1WT/beta2,-0.0606 (inactive)
C[C@H]1[C@@H](OC(=O)CCC(=O)O)O[C@@H]2OC3(C)CC[C@H]4[C@H](C)CC[C@@H]1[C@@]24OO3,parasite load remaining,[1],54.9% (inactive) and 19.6% (inactive)
same,viability,[1],74.2% and 68%
same,fluorescence ratio,[2],1.05 (inactive)
same,inhibition,[3],4.36% (inactive)
same,inhibition,[4],-3.18% (inactive)
same,fluorescence ratio,[5],0.99 (inactive)
same,mean signal,[6],258 (inactive)
same,fold change,[7]; [10],1.04 (inactive)
same,fold change,[7]; [11],0.836
same,cell count,[7]; [12],6160
same,cell count,[7]; [13],5910
same,z-score,[8]; [14],-1.42 (inactive)
same,z-score,[8]; [15],0.615
same,log fold change Tl+ flux,F380Y,0.0198 (inactive)
same,log fold change Tl+ flux,F380Y/beta1,0.0472 (inactive)
same,log fold change Tl+ flux,F380Y/beta2Delta,0.00204 (inactive)
same,log fold change Tl+ flux,F380Y/beta4,0.00589 (inactive)
same,log fold change Tl+ flux,[9],-0.0126 (inactive)
same,log fold change Tl+ flux,R275C,0.0183 (inactive)
same,log fold change Tl+ flux,R275C/beta1,0.0209 (inactive)
same,log fold change Tl+ flux,R275C/beta2Delta,0.00454 (inactive)
same,log fold change Tl+ flux,R275C/beta4,-0.0146 (inactive)
same,log fold change Tl+ flux,R275C/Slo1WT/beta2,0.000694 (inactive)
NC(Cc1cc(I)c(Oc2ccc(O)c(I)c2)c(I)c1)C(=O)O (stereo unspecified),parasite load remaining,[1],39.9% (inactive)
same,viability,[1],106%
same,fluorescence ratio,[2],0.99 (inactive)
same,inhibition,[3],-1.36% (inactive)
same,inhibition,[4],1.81% (inactive)
same,fluorescence ratio,[5],0.92 (inactive)
same,mean signal,[6],230 (inactive)
same,fold change,[7]; [10],0.986 (inactive) and 0.874 (inactive)
same,fold change,[7]; [11],1.58 and 0.636
same,cell count,[7]; [12],9780 and 7770
same,cell count,[7]; [13],9910 and 8890
same,z-score,[8]; [14],-0.101 (inactive)
same,z-score,[8]; [15],0.0136
same,log fold change Tl+ flux,F380Y,0.0253 (inactive)
same,log fold change Tl+ flux,F380Y/beta1,0.112 (inactive)
same,log fold change Tl+ flux,F380Y/beta2Delta,0.058 (inactive)
same,log fold change Tl+ flux,F380Y/beta4,0.107 (active)
same,log fold change Tl+ flux,[9],0.0742 (inactive)
same,log fold change Tl+ flux,R275C,0.047 (inactive)
same,log fold change Tl+ flux,R275C/beta1,0.0451 (inactive)
same,log fold change Tl+ flux,R275C/beta2Delta,0.136 (active)
same,log fold change Tl+ flux,R275C/beta4,0.254 (active)
same,log fold change Tl+ flux,R275C/Slo1WT/beta2,-0.125 (active)
CCOC(=O)CCC(=O)OC1C(OC2C(C)C(OC3CC(C)(OC)C(O)C(C)O3)C(C)C(=O)OC(CC)C(C)(O)C(O)C(C)C(=O)C(C)CC2(C)O)OC(C)CC1N(C)C (stereo unspecified),parasite load remaining,[1],56% (inactive)
same,viability,[1],94.7%
same,fluorescence ratio,[2],1.07 (inactive)
same,inhibition,[3],0.45% (inactive)
same,inhibition,[4],0.29% (inactive)
same,fluorescence ratio,[5],0.98 (inactive)
same,mean signal,[6],242 (inactive)
same,fold change,[7]; [10],0.96 (inactive)
same,fold change,[7]; [11],1.93
same,cell count,[7]; [12],10400
same,cell count,[7]; [13],10900
same,log fold change Tl+ flux,F380Y,-0.00772 (inactive)
same,log fold change Tl+ flux,F380Y/beta1,0.06 (inactive)
same,log fold change Tl+ flux,F380Y/beta2Delta,-0.0119 (inactive)
same,log fold change Tl+ flux,F380Y/beta4,-0.0302 (inactive)
same,log fold change Tl+ flux,[9],-0.0035 (inactive)
same,log fold change Tl+ flux,R275C,-0.135 (active)
same,log fold change Tl+ flux,R275C/beta1,0.019 (inactive)
same,log fold change Tl+ flux,R275C/beta2Delta,-0.0301 (inactive)
same,log fold change Tl+ flux,R275C/beta4,-0.00612 (inactive)
same,log fold change Tl+ flux,R275C/Slo1WT/beta2,0.000174 (inactive)
CC1(C)SC2C(NC(=O)C(N)c3ccccc3)C(=O)N2C1C(=O)O (stereo unspecified),parasite load remaining,[1],64.5% (inactive)
same,viability,[1],97.1%
same,fluorescence ratio,[2],1.05 (inactive)
same,inhibition,[3],-3.18% (inactive)
same,inhibition,[4],-3.53% (inactive)
same,fluorescence ratio,[5],1.03 (inactive)
same,mean signal,[6],248 (inactive)
same,fold change,[7]; [10],0.924 (inactive)
same,fold change,[7]; [11],1.56
same,cell count,[7]; [12],9300
same,cell count,[7]; [13],10100
same,log fold change Tl+ flux,F380Y,0.0123 (inactive)
same,log fold change Tl+ flux,F380Y/beta1,-0.00858 (inactive)
same,log fold change Tl+ flux,F380Y/beta2Delta,-0.029 (inactive)
same,log fold change Tl+ flux,F380Y/beta4,-0.0312 (inactive)
same,log fold change Tl+ flux,[9],0.0123 (inactive)
same,log fold change Tl+ flux,R275C,0.0182 (inactive)
same,log fold change Tl+ flux,R275C/beta1,-0.0441 (inactive)
same,log fold change Tl+ flux,R275C/beta2Delta,0.02 (inactive)
same,log fold change Tl+ flux,R275C/beta4,-0.0148 (inactive)
same,log fold change Tl+ flux,R275C/Slo1WT/beta2,-0.0117 (inactive)
